Unmarked numbers belong to inactive results. Activity calls are given as the source filed them.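 Rule for the calls: active = inhibition reaching about 16% in any single replicate (limit read from the data); inactive = the rest.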
The compounds below were run against Hexokinase HKDC1 (Homo sapiens) (UniProt Q2TB90) (assay: HKDC1 hexokinase inhibitors, confirmation, biochemical, single concentration (AID 504710)). Conditions: recombinant HKDC1, G6PDH/diaphorase/resazurin fluorescence; at 20 µM; active compounds read high.
Sequence of Hexokinase HKDC1 (Homo sapiens) (Q2TB90 whole entry, looked up): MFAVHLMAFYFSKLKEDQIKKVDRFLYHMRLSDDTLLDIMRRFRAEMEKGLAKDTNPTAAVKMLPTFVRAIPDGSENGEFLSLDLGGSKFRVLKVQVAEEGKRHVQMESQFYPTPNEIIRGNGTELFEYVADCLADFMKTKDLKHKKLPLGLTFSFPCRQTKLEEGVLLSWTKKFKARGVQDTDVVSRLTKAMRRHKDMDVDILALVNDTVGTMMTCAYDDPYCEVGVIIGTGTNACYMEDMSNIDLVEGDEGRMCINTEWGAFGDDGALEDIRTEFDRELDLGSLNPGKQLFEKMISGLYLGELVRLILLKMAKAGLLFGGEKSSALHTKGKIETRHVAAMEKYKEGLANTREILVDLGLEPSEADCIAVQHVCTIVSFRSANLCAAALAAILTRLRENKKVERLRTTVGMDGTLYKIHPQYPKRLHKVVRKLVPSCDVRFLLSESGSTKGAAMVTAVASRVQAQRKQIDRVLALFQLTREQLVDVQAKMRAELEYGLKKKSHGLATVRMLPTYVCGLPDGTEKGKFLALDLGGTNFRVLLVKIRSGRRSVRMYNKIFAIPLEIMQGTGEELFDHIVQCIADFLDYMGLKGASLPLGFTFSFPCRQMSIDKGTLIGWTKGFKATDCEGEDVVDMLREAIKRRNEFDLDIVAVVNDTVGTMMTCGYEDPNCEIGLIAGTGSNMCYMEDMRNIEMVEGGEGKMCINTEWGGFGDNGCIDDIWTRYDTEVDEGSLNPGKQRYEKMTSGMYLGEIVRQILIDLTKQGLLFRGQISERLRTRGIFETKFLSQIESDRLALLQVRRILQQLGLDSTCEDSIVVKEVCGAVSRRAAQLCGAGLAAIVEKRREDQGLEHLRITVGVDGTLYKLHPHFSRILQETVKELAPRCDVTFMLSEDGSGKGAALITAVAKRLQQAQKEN
In the case of CCOC(=O)c1ccc(NC(=O)CSc2n[nH]c(-c3ccncc3)n2)cc1, the inhibition is reported as 50.3% (active).
With Cc1ccc(N=Cc2cc(Cc3ccccc3Cl)cc([N+](=O)[O-])c2O)c(O)c1 the inhibition was 30.2% (active).
With CN1c2ccc(C=O)c3c(C=O)ccc(c23)N(C)C1(C)C the inhibition was 61.2% (active).
Work on Cc1cc(C2=NNC(=Nc3ccc(S(=O)(=O)N4CCOCC4)cc3)SC2)c(C)n1CC1CCCO1 (configuration not stated) yielded an inhibition of -55.8%.
In the case of O=C(O)c1cc(N2N=C(C(F)(F)F)/C(=C/C=C/c3ccco3)C2=O)ccc1Cl, the inhibition is reported as 57.5% (active).
With Cc1nc2c(O)c3c(c(O)c2nc1C)C1C=CC3CC1 the inhibition was 89.5% (active).
In the case of O=C(CSc1n[nH]c(-c2cccnc2)n1)Nc1ccc([N+](=O)[O-])cc1Br, the inhibition is reported as 56.4% (active).
In the case of O=C(NC1=CC(=O)c2ccccc2C1=O)c1ccccc1, the inhibition is reported as 69.9% (active).
COc1ccc(CN2C(=O)c3cccnc3C2O)cc1 (configuration not stated) was tested, and the inhibition was 35.8% (active).
With COc1ccc(N=C2NN=C(c3ccc4c(c3)OCCO4)CS2)cc1 the inhibition was -33.1%.
With Cc1ccc(C2=NNC(=Nc3ccc(F)cc3)SC2)cc1 the inhibition was -80%.
With Cc1ccccc1NC1=C/C(=N\S(=O)(=O)c2ccc(C(=O)O)cc2)c2ccccc2C1=O the inhibition was 71.3% (active).
Work on O=S(=O)(NC1c2cccc3cccc(c23)C1N1CCN(CCO)CC1)c1ccccc1 (configuration not stated) yielded an inhibition of -118%.
CN(C)Cc1cc(O)c(CN(C)C)cc1O was tested, and the inhibition was 70.3% (active).
In the case of O=NNc1nc2ccccc2n1Cc1ccccc1, the inhibition is reported as -44.2%.
With COC1=C(Br)C(=O)c2ncccc2C1=O the inhibition was 64.7% (active).
O=C1C=CC(=O)C(C2=C3C(=O)N(CCc4ccccc4)CC(=O)N3CCC2)=C1 was tested, and the inhibition was 70.9% (active).
Compound Cc1ccc2oc(=O)c3cnn(CC(=O)N4CCCCCC4)c3c2c1 has an inhibition of -63.5%.
In the case of Cc1cc2cc(CCNC(=O)c3ccc(S(=O)(=O)N4CCCC4)cc3)c(=O)[nH]c2cc1C, the inhibition is reported as 53.2% (active).
For CCOC(=O)c1c(C)[nH]c(C2=NNC(=Nc3ccccc3)SC2)c1C, the inhibition was -141%.
In the case of CCc1nc2sc3c(=O)[nH]cnc3c2c2c1CSC(C)(C)C2, the inhibition is reported as 30.5% (active).
CCc1nc2c(c(=O)c3ccccc3n2C)c(=O)n1-c1ccc(F)cc1 was tested, and the inhibition was 72.7% (active).
With CC[n+]1c(/C=C2\Sc3ccccc3N2C)ccc2cccc(C)c21 the inhibition was -37.8%.
In the case of CNCc1ccccc1Sc1cc(O)ccc1O, the inhibition is reported as 64.6% (active).
CCOC(=O)CSc1nc2ccc(C)cc2n2cnnc12 was tested, and the inhibition was 63.8% (active).
With CCCCNC(=O)c1sc(=S)n2c1[nH]c(=O)c1ccc(C(=O)NCCc3ccc(OC)c(OC)c3)cc12 the inhibition was 49.8% (active).
For O=C(c1ccccc1)c1n[nH]c(-c2ccccc2)cc1=O, the inhibition was 16.3% (active).
For C=CCn1c(SCC(=O)Nc2sc3c(c2C#N)CCC(C)C3)nc2cc(C(=O)O)ccc2c1=O (configuration not stated), the inhibition was 32.7% (active).
For COc1ccc(/C=C/C(=O)NC(=S)NNC(=O)c2cnccn2)cc1, the inhibition was -58.3%.
With CC(C)(C)c1c(Cl)c(O)c(-c2ccccc2)c(=O)n1-c1ccccc1 the inhibition was 40.9% (active).
With O=C1C=C(Nc2ccccc2C(=O)O)c2ccccc2C1=O the inhibition was 44.3% (active).
Work on Cc1cc(C2=NNC(=Nc3ccc(S(=O)(=O)N4CCOCC4)cc3)SC2)c(C)n1C yielded an inhibition of -46.6%.
For CC(C)c1nc2oc3c(NCCO)ncnc3c2c2c1COC(C)(C)C2, the inhibition was 66.2% (active).
Nc1nc(N2CCN(c3ccccn3)CC2)nc2ccccc12 gave an inhibition of -44.1%.
COc1ccc(NC(=O)CSc2ccc(-c3ccco3)nn2)cc1OC was tested, and the inhibition was 44% (active).
For Nc1ccc(S(=O)(=O)c2cc(O)c3ccccc3c2O)cc1, the inhibition was 68.7% (active).
For Cc1nc(COC(=O)c2cc(O)c3ccccc3c2O)cs1, the inhibition was 39.5% (active).

Reference: PubChem BioAssay AID504710 (Sanford-Burnham Center for Chemical Genomics, 2011)
